Test results published in the antibiotic and cytotoxicity screens of Wong et al. (2023).
The whole screen tested about 39,000 compounds, of which about 3,300 (8.5%) were called active. The list comes from a sample in which actives are over-represented; it also holds similar structures and randomly drawn compounds.

Tested on: HepG2
Test: cytotoxicity call (relative viability < 0.9)
Details: 10 µM

SMILES | cytotoxicity call
C[C@@H]1CN([C@@H](C)CO)C(=O)c2cc(NC(=O)Nc3ccccc3)ccc2O[C@@H](C)CCCCO[C@H]1CN(C)CC1CCCCC1 | inactive
C[C@@H]1CN([C@@H](C)CO)C(=O)c2cc(NC(=O)Nc3cccc4ccccc34)ccc2O[C@H]1CN(C)C(=O)Nc1cccc2ccccc12 | inactive
CN(C)CCCNC(=O)C[C@@H]1CC[C@H]2[C@@H](COc3ccc(NC(=O)c4cccc(F)c4)cc3C(=O)N2C)O1 | inactive
C[C@@H](NC(=O)c1ccccc1)C(=O)NN | inactive
COc1ccc(NC(=O)Nc2ccc3c(c2)C(=O)N([C@H](C)CO)C[C@@H](C)[C@H](CN(C)Cc2ccc(Cl)c(Cl)c2)OCCCC[C@@H](C)O3)cc1 | active
COc1ccc(C#Cc2ccc3c(c2)[C@]2(C(=O)N3)[C@H](C(N)=O)[C@H]3C(=O)O[C@H](c4ccccc4)[C@H](c4ccccc4)N3[C@@H]2c2ccccc2OCCO)cc1 | active
C[C@@H]1CN([C@@H](C)CO)C(=O)c2cc(NC(=O)CCN3CCOCC3)ccc2O[C@@H]1CN(C)Cc1ccncc1 | inactive
CCOc1nc2cccc(C(=O)O[C@@H](C)OC(=O)OC3CCCCC3)c2n1Cc1ccc(-c2ccccc2-c2nn[nH]n2)cc1 | inactive
O=C(C[C@@H]1C[C@H]2c3cc(NC(=O)NC4CCCC4)ccc3O[C@H]2[C@H](CO)O1)NCc1ccc(Oc2ccccc2)cc1 | inactive
Cc1noc(C)c1S(=O)(=O)Nc1cccc2c1O[C@H](CN(C)C(=O)Nc1ccc3c(c1)OCO3)[C@H](C)CN([C@@H](C)CO)C2=O | inactive
CO[C@H](CN(C)S(=O)(=O)c1ccc(C)cc1)[C@@H](C)CN([C@@H](C)CO)S(=O)(=O)c1cccc(Cl)c1 | inactive
O=C1O[C@H](c2ccccc2)[C@H](c2ccccc2)N2[C@H]1[C@@H](C(=O)NC[C@@H](O)c1ccccc1)[C@]1(C(=O)Nc3ccc(C#CC4=CCCCC4)cc31)[C@H]2c1ccccc1OCCO | active
C[C@@H]1CCCCO[C@H](CN(C)C(=O)Nc2ccc(F)cc2)[C@H](C)CN([C@@H](C)CO)C(=O)c2cc(NC(=O)c3ccncc3)ccc2O1 | inactive
Cc1c[nH]c2ccccc12 | inactive
O=S1(=O)C[C@H](NCc2cccnc2)[C@@H](O)C1 | inactive
C[C@@H]1CN([C@@H](C)CO)C(=O)Cc2cc(NC(=O)Nc3ccc(C(F)(F)F)cc3)ccc2O[C@H]1CN(C)C(=O)Nc1cccc2ccccc12 | inactive
COCC#Cc1ccc2c(c1)O[C@H](CN(C)C(=O)CN(C)C)[C@H](C)CN([C@H](C)CO)S2(=O)=O | inactive
CNC(=O)c1c(F)cccc1Nc1nc(Nc2cc3c(cc2OC)CCN3C(=O)CN(C)C)nc2[nH]ccc12 | active
C[C@H]1CN([C@@H](C)CO)C(=O)c2cc(NC(=O)CCC(F)(F)F)ccc2O[C@@H]1CN(C)Cc1ccc(Oc2ccccc2)cc1 | inactive
CC(C)NC(=O)Nc1ccc2c(c1)C(=O)N([C@H](C)CO)C[C@@H](C)[C@@H](CN(C)S(=O)(=O)c1ccc(Cl)cc1)O2 | inactive
C[C@H]1CN([C@@H](C)CO)C(=O)c2cc(NS(=O)(=O)c3cccs3)ccc2O[C@@H]1CN(C)C(=O)Nc1cccc2ccccc12 | inactive
C[C@@H]1CN([C@H](C)CO)S(=O)(=O)c2ccc(C#CCC3CCCC3)cc2O[C@H]1CN(C)C(=O)CN(C)C | inactive
COc1ccc(NC(=O)N(C)C[C@@H]2Oc3ccc(NC(=O)Nc4ccc(C(F)(F)F)cc4)cc3CC(=O)N([C@H](C)CO)C[C@@H]2C)cc1 | inactive

SMILES | cytotoxicity call
C[C@H](CO)N1C[C@H](C)[C@@H](CN(C)Cc2ccc(-c3ccccc3)cc2)Oc2ccc(NC(=O)Cc3cn(C)c4ccccc34)cc2CC1=O | inactive
CC(C)(C)[S@](=O)N1Cc2cc(C(=O)N3CCCCC3)nc(-c3cccc(-c4cccc(C#N)c4)c3)c2[C@@H]1CCO | inactive
NC(=O)CCN1CCn2c1nc1ccccc12 | inactive
Cc1ccc(S(=O)(=O)Nc2cccc3c2O[C@H](CN(C)C(=O)Nc2cccc4ccccc24)[C@@H](C)CN([C@@H](C)CO)C3=O)cc1 | active
CO[C@@H](CN(C)C(=O)Nc1ccc(C(F)(F)F)cc1)[C@H](C)CN(Cc1ccccc1Cl)[C@H](C)CO | inactive
C[C@@H]1CCCCO[C@@H](CN(C)C(=O)Nc2ccc(F)cc2)[C@H](C)CN([C@H](C)CO)C(=O)c2cc(NS(=O)(=O)c3ccc(Cl)cc3)ccc2O1 | active
C[C@H]1CN([C@@H](C)CO)C(=O)Cc2cc(NC(=O)Nc3cccc4ccccc34)ccc2O[C@H]1CN(C)Cc1ccc(C(F)(F)F)cc1 | active
CC1OC1P(=O)([O-])[O-].[Ca+2] (configuration not stated) | inactive
C[C@@H]1CN([C@H](C)CO)C(=O)c2cc(NC(=O)CCN3CCOCC3)ccc2O[C@@H]1CN(C)C(=O)Nc1ccc2c(c1)OCO2 | inactive
C[C@H]1CN([C@@H](C)CO)C(=O)c2cc(NC(=O)NC3CCCCC3)ccc2O[C@@H]1CN(C)Cc1ccc(C(F)(F)F)cc1 | inactive
C[C@@H]1CN([C@@H](C)CO)C(=O)c2cc(NC(=O)Nc3ccc4c(c3)OCO4)ccc2O[C@@H](C)CCCCO[C@@H]1CN(C)Cc1ccccc1 | active
C[C@H](CO)N1C[C@H](C)[C@@H](CN(C)Cc2ccc(C(F)(F)F)cc2)OCCCC[C@H](C)Oc2ccc(NC(=O)Nc3cccc4ccccc34)cc2C1=O | active
COc1ccc(NC(=O)Nc2ccc3c(c2)CC(=O)N([C@H](C)CO)C[C@H](C)[C@@H](CN(C)Cc2ccc(-c4ccccc4)cc2)O3)cc1 | inactive
C=CCC[C@@H](Cc1ccc(F)cc1)C(=O)OC[C@@H](NC(=O)[C@@H](CC=C)CC(=O)N(CCO)Cc1ccccc1)C(C)(C)C | inactive
C[C@H]1CCCCO[C@H](CN(C)S(=O)(=O)c2ccc(F)cc2)[C@@H](C)CN([C@@H](C)CO)C(=O)c2cc(NC(=O)Nc3ccc(C(F)(F)F)cc3)ccc2O1 | inactive
C[C@@H]1CN([C@H](C)CO)C(=O)c2cc(NC(=O)Nc3ccccc3)ccc2O[C@@H](C)CCCCO[C@@H]1CN(C)C(=O)Cc1ccccc1 | inactive
CCC(=O)N(C)C[C@H]1Oc2ncc(C#C[C@H](C)O)cc2C(=O)N([C@H](C)CO)C[C@H]1C | inactive
COc1ccc(NC(=O)Nc2ccc3c(c2)C(=O)N([C@@H](C)CO)C[C@H](C)[C@@H](CN(C)Cc2ccc(C(F)(F)F)cc2)OCCCC[C@@H](C)O3)cc1 | active
CN(C)C(=O)c1ccc(-c2cccc(-c3nc(C(=O)NCc4ccccc4)cc4c3[C@@H](CCO)N([S@@](=O)C(C)(C)C)C4)c2)cc1 | inactive
CC1OC(OC2C(Oc3cc(O)c4c(=O)cc(-c5ccc(O)cc5)oc4c3)OC(CO)C(O)C2O)C(O)C(O)C1O (configuration not stated) | inactive
C=CC(=O)Nc1ccc([C@@H](CCc2ccc(OC)c(OC)c2)OC(=O)[C@@H]2CCCCN2C(=O)C(=O)C(C)(C)CC)cc1 | inactive
C[C@H](CO)N1C[C@H](C)[C@@H](CN(C)C(=O)Cc2ccccc2)OCCCC[C@H](C)Oc2ccc(NC(=O)NC3CCCCC3)cc2C1=O | inactive
C[C@@H]1CN([C@@H](C)CO)C(=O)c2cc(NS(=O)(=O)c3cccs3)ccc2O[C@@H]1CN(C)Cc1ccc(-c2ccccc2)cc1 | inactive

SMILES | cytotoxicity call
COC(=O)[C@H](Cc1ccccc1)NC(=O)[C@@H](N)CC(=O)O | inactive
C[C@H](CO)N1C[C@H](C)[C@@H](CN(C)Cc2ccc(-c3ccccc3)cc2)Oc2ccc(NS(=O)(=O)c3ccccc3)cc2CC1=O | inactive
COCCOC(=O)N1C(=O)[C@@]2(c3ccccc31)[C@H](C(=O)N1CCCCCCC1)[C@H]1C(=O)O[C@H](c3ccccc3)[C@H](c3ccccc3)N1[C@@H]2c1ccccc1OCCO | inactive
C[C@@H]1CCCCO[C@@H](CN(C)S(=O)(=O)c2cccs2)[C@H](C)CN([C@H](C)CO)C(=O)c2cc(NS(=O)(=O)c3cn(C)cn3)ccc2O1 | inactive
CCN(CC)C(=O)C(C#N)=Cc1cc(O)c(O)c([N+](=O)[O-])c1 | inactive
C[C@H]1CN([C@@H](C)CO)C(=O)c2cc(NS(=O)(=O)c3ccc(F)cc3)ccc2O[C@@H]1CN(C)Cc1ccc(-c2ccccc2)cc1 | active
C[C@@H]1CN([C@@H](C)CO)C(=O)c2cc(NC(=O)Nc3ccc(C(F)(F)F)cc3)ccc2O[C@@H](C)CCCCO[C@H]1CN(C)S(=O)(=O)c1ccccc1 | inactive
CC(=O)c1ccc(F)c(Cl)c1 | inactive
C[C@@H]1CCCCO[C@@H](CN(C)C(=O)CCC(F)(F)F)[C@@H](C)CN([C@H](C)CO)C(=O)c2cc(NS(=O)(=O)c3cccs3)ccc2O1 | inactive
C[C@@H]1CN([C@H](C)CO)C(=O)c2cccc(NS(=O)(=O)c3cccs3)c2O[C@@H]1CN(C)S(=O)(=O)c1ccc(F)cc1 | inactive
Cc1c(C(N)=O)nnn1-c1ccc(F)cc1 | inactive
C[C@@H]1CN([C@@H](C)CO)C(=O)c2cc(C#Cc3ccncc3)cnc2O[C@H]1CN(C)S(=O)(=O)c1ccccc1F | active
C[C@H](CO)N1C[C@H](C)[C@@H](CN(C)C(=O)Nc2cccc3ccccc23)Oc2ccc(NC(=O)Nc3ccc4c(c3)OCO4)cc2C1=O | inactive
CC1(C)C=Cc2cc3ccc(=O)oc3cc2O1 | inactive
COc1ccc([C@@H]([C@H](Cc2ccccc2)OC(C)=O)N2C[C@@H]3C(=NO[C@H]3[C@@H](OC(C)=O)c3ccccc3)[C@@H]2Cc2ccccc2)cc1 | inactive
C[C@@H]1CN([C@@H](C)CO)C(=O)c2cc(NS(=O)(=O)c3cn(C)cn3)ccc2O[C@@H]1CN(C)C(=O)Nc1ccccc1 | inactive
CCCOc1c(-c2ccc3ccccc3n2)cnc2ccccc12 | active
COc1ccc2nc3cc(Cl)ccc3c(Nc3cc(CN4CCCC4)c(O)c(CN4CCCC4)c3)c2n1.O=P(O)(O)O.O=P(O)(O)O.O=P(O)(O)O.O=P(O)(O)O | active
Cc1ccc(-c2cnc3c(c2)C(=O)N([C@H](C)CO)C[C@H](C)[C@@H](CN(C)C(=O)Cc2ccncc2)O3)cc1 | inactive
Cc1ccc(S(=O)(=O)N(C)C[C@@H]2Oc3ccc(NC(=O)C4CC4)cc3CC(=O)N([C@@H](C)CO)C[C@H]2C)cc1 | inactive
C[C@@H]1CN([C@@H](C)CO)S(=O)(=O)c2ccc(C#Cc3ccccc3F)cc2O[C@@H]1CN(C)C(=O)c1ccc2c(c1)OCO2 | active
